In PubChem BioAssay (NCATS):
For part of these data: Measured potencies and affinities stand elsewhere. Activity calls are given as the source filed them. No rule for the calls is given here.

Tests used:
[1] = Ebola virus entry assay, green fluorescence channel
[2] = Ebola virus entry assay, blue channel fluorescence
[3] = Ebola virus entry assay, ratio channel
[4] = Ebola virus entry assay, green channel fluorescence
[5] = Ebola virus entry assay, reporter ratio channel; Channel type: primary
[6] = Ebola virus entry assay, blue channel (ratio component)
For efficacy in this document: 0% is about no effect.

Row | Structure (SMILES) | efficacy [1] | outcome [2] | outcome [3] | outcome [4] | outcome [5] | outcome [6] | AC50 [5]
1 | COc1ccc(CCC(C)=O)cc1 | 11.4% (inactive) | inactive | inactive | inactive | inactive | inactive | –
2 | C/C(=N/NC(=O)c1ccncc1)C(=O)O | -27.5% (inactive) | inactive | inactive | inactive | inactive | inactive | –
3 | NC(=O)NNc1ccccc1 | -21.6% (inactive) | inactive | inactive | inactive | inactive | inactive | –
4 | CC(=O)Nc1ccc(OCCOCCOc2ccc(NC(C)=O)cc2)cc1 | 20.2% (inactive) | inactive | inactive | inactive | inactive | inactive | –
5 | CN1CCCN=C1/C=C/c1cccs1 | -15% (inactive) | inactive | inactive | inactive | inactive | inactive | –
6 | O=C1OC(OC(=O)c2cccnc2Nc2cccc(C(F)(F)F)c2)c2ccccc21 (stereo not given) | -25.3% (inactive) | inactive | inactive | inactive | inactive | inactive | –
7 | NS(=O)(=O)c1cc2c(cc1Cl)CN(C1CCCCC1)C2=O | 30.3% (inactive) | inactive | inactive | inactive | inactive | inactive | –
8 | CCCCOC(=O)CCCCCCCCC(=O)OCCCC | -13.9% (inactive) | inactive | inactive | inactive | inactive | inactive | –
9 | O=C(O)CCNC(=O)c1ccccc1 | -15.3% (inactive) | inactive | inactive | inactive | inactive | inactive | –
10 | CCCCN(CCCC)C(C(N)=O)c1ccc(OC)cc1 (stereo not given) | 14.3% (inactive) | inactive | inactive | inactive | inactive | inactive | –
11 | CCn1ccnc1CC1COc2ccccc2O1 (stereo not given) | -17.5% (inactive) | inactive | inactive | inactive | inactive | inactive | –
12 | C[C@@H]1C[C@H]2[C@@H]3CCC4=CC(=O)C=C[C@]4(C)[C@@]3(F)[C@@H](O)C[C@]2(C)[C@H]1C(=O)CO | 20.4% (inactive) | inactive | inactive | inactive | inactive | inactive | –
13 | C#C[C@]1(O)CC[C@H]2[C@@H]3CCC4=CC(=O)CC[C@@H]4[C@H]3CC[C@@]21C | -11.7% (inactive) | inactive | inactive | inactive | inactive | inactive | –
14 | Cc1ncc([N+](=O)[O-])n1C | 20.2% (inactive) | inactive | inactive | inactive | inactive | inactive | –
15 | CCCCN1CCCC[C@H]1C(=O)Nc1c(C)cccc1C | 30% (inactive) | inactive | inactive | inactive | – | inactive | 39.8 µM (active)
16 | CCCCCC1Nc2cc(C(F)(F)F)c(S(N)(=O)=O)cc2S(=O)(=O)N1 (stereo not given) | -15.8% (inactive) | inactive | inactive | inactive | inactive | inactive | –
17 | Cc1c(N(C)C)c(=O)n(-c2ccccc2)n1C | 14.3% (inactive) | inactive | inactive | inactive | inactive | inactive | –
18 | OC[C@]1(O)OC[C@@H](O)[C@H](O)[C@@H]1O | -31% (inactive) | inactive | inactive | inactive | inactive | inactive | –
19 | CCOc1c(N2CCOCC2)cnn(C)c1=O | -16.1% (inactive) | inactive | inactive | inactive | inactive | inactive | –
20 | CC(C)Cn1cnc2c1c(=O)n(C)c(=O)n2C | -27.1% (inactive) | inactive | inactive | inactive | inactive | inactive | –
21 | O=C(O)CNC(=O)c1ccccc1I | -12.8% (inactive) | inactive | inactive | inactive | inactive | inactive | –
22 | N[C@@H](CSCCCO)C(=O)O | 25.1% (inactive) | inactive | inactive | inactive | inactive | inactive | –
23 | CC1(C)O[C@@H]2C[C@H]3[C@@H]4C[C@H](F)C5=CC(=O)CC[C@]5(C)[C@H]4[C@@H](O)C[C@]3(C)[C@]2(C(=O)CO)O1 | 23.9% (inactive) | inactive | inactive | inactive | inactive | inactive | –
24 | OC(CN1CCC(Cc2ccc(F)cc2)CC1)c1ccc(Cl)cc1 (stereo not given) | -10% (inactive) | inactive | inactive | inactive | inactive | inactive | –
25 | NS(=O)(=O)c1cc2c(cc1Cl)NCNS2(=O)=O | 14.8% (inactive) | inactive | inactive | inactive | inactive | inactive | –
26 | CCOC(=O)c1cccc(N)c1 | 16.6% (inactive) | inactive | inactive | inactive | inactive | inactive | –
27 | CCCCCN(CCCCC)C(=O)C(CCC(=O)O)NC(=O)c1ccc(Cl)c(Cl)c1 (stereo not given) | 12.6% (inactive) | inactive | inactive | inactive | inactive | inactive | –
28 | COc1cc(O)c(C(=O)c2ccccc2)cc1S(=O)(=O)O | 11.7% (inactive) | inactive | inactive | inactive | inactive | inactive | –

Row | Structure (SMILES) | efficacy [1] | outcome [2] | outcome [3] | outcome [4] | outcome [5] | outcome [6] | AC50 [5]
29 | NC(=O)CC[C@@H](N)C(=O)O | -11.5% (inactive) | inactive | inactive | inactive | inactive | inactive | –
30 | CC(C)c1cc2c(cc1S(=O)(=O)O)[C@@]1(C)CCC[C@@](C)(C(=O)O)[C@@H]1CC2 | -15.6% (inactive) | inactive | inactive | inactive | inactive | inactive | –
31 | COc1cc(C(=O)NCCCCCC(=O)O)cc(OC)c1OC | -33.5% (inactive) | inactive | inactive | inactive | inactive | inactive | –
32 | CN(C)CCC(c1ccccc1)c1ccccn1 (stereo not given) | 12.6% (inactive) | inactive | inactive | inactive | inactive | inactive | –
33 | Cc1ccc2c(Cl)cc(Cl)c(O)c2n1 | -13.1% (inactive) | inactive | inactive | inactive | inactive | inactive | –
34 | N[C@@H](Cc1ccc(O)cc1)C(=O)O | 37.7% (inactive) | inactive | inactive | inactive | inactive | inactive | –
35 | O=c1cc(CO)occ1O | 16.7% (inactive) | inactive | inactive | inactive | inactive | inactive | –
36 | CCOC(=O)CN1CCCC1=O | 24% (inactive) | inactive | inactive | inactive | inactive | inactive | –
37 | O=C1c2ccccc2C(=O)C1c1ccccc1 | 13.2% (inactive) | inactive | inactive | inactive | inactive | inactive | –
38 | NS(=O)(=O)c1cc2c(cc1Cl)NC(C1CC3C=CC1C3)NS2(=O)=O (stereo not given) | -30.9% (inactive) | inactive | inactive | inactive | inactive | inactive | –
39 | COc1cc(OC)cc(OC)c1 | -13.9% (inactive) | inactive | inactive | inactive | inactive | inactive | –
40 | Cc1c(Cl)cccc1Nc1ccccc1C(=O)O | 13.8% (inactive) | inactive | inactive | inactive | inactive | inactive | –
41 | Nc1ccncc1N | -16.5% (inactive) | inactive | inactive | inactive | inactive | inactive | –
42 | N[C@@H](Cc1c[nH]c2ccc(O)cc12)C(=O)O | 27.4% (inactive) | inactive | inactive | inactive | inactive | inactive | –
43 | Oc1cccc2[nH]ccc12 | 14.5% (inactive) | inactive | inactive | inactive | inactive | inactive | –
44 | N[C@H]1CN(c2c(F)cc3c(=O)c(C(=O)O)cn(C4C[C@@H]4F)c3c2Cl)CC12CC2 (stereo not given in full) | -25.5% (inactive) | inactive | inactive | inactive | inactive | inactive | –
45 | O=S1(=O)OC(c2ccc(O)cc2)(c2ccc(O)cc2)c2ccccc21 | 19.3% (inactive) | inactive | inactive | inactive | inactive | inactive | –
46 | O=C1c2ccccc2S(=O)(=O)N1CCCCN1CCN(c2ncccn2)CC1 | 29.9% (inactive) | inactive | inactive | inactive | inactive | inactive | –
47 | CCOc1ccc(C(=O)OCCN(CC)CC)cc1 | 22.6% (inactive) | inactive | inactive | inactive | inactive | inactive | –
48 | CC(=O)OCC(=O)NCCCOc1cccc(CN2CCCCC2)c1 | -11.5% (inactive) | inactive | inactive | inactive | inactive | inactive | –
49 | CCOC(=O)C(=O)c1csc(NC=O)n1 | -15.8% (inactive) | inactive | inactive | inactive | inactive | inactive | –
50 | Clc1ccc(C(Cn2ccnc2)OCc2ccc(Sc3ccccc3)cc2)c(Cl)c1 (stereo not given) | 29.2% (inactive) | inactive | inactive | inactive | inactive | inactive | –
51 | CC(=C(CCOC(=O)C(C)C)SSC(CCOC(=O)C(C)C)=C(C)N(C=O)Cc1cnc(C)nc1N)N(C=O)Cc1cnc(C)nc1N | -18% (inactive) | inactive | inactive | inactive | inactive | inactive | –
52 | Cc1ccc(Nc2c(F)cccc2Cl)c(CC(=O)O)c1 | -7.19% (inactive) | inactive | inactive | inactive | inactive | inactive | –
53 | N=C(N)c1ccc(OCCCOc2ccc(C(=N)N)cc2)cc1 | 14.7% (inactive) | inactive | inactive | inactive | inactive | inactive | –
54 | CCCc1ncc(C(=O)O)s1 | -25.8% (inactive) | inactive | inactive | inactive | inactive | inactive | –
55 | C=C(C)C(=O)OCC(O)CO (stereo not given) | -24.2% (inactive) | inactive | inactive | inactive | inactive | inactive | –
